# In the library only some 19% were active in any assay of this set; here they are far more common.
# DT40 TDP1 no CPT: qHTS for Inhibitors of human tyrosyl-DNA phosphodiesterase 1 (TDP1): qHTS in cells in absence of CPT. DT40 Tdp1-/- hTDP1 cells, no CPT, ATP luminescence, 48 h. Potency, µM (top dose mostly 46.2 µM), most hits filed as inhibitors. 420,000 tested, 15% active. AID 686978, 2013; note: nearly all actives have a fitted effect of over 55% in size
#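 Camptothecin absent (DMSO only). Human TDP1-complemented DT40 knockout cells, 400 cells/well, 37 °C for minimum 48 hr; ATP measured via CellTiter-Glo, 30 min dark incubation, luminescence.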
# TDP1 cell CPT: DT40-hTDP1 cell growth loss with CPT | 420,000 tested, 12% active | Potency, µM (titrated, usually from 46.2 µM), actives largely listed as inhibitors | chicken DT40 Tdp1-/-;hTDP1 cells + 20 nM CPT, ATP luminescence, 48 h; note: nearly all actives have a fitted effect of over 55% in size
#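 Cell growth measured by CellTiter-Glo luminescence after a minimum 48 h, 37 C compound exposure with 20 nM CPT in Tdp1-knockout DT40 cells stably expressing hTDP1, seeded 400/well; qHTS titration format.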
# HT1080 IDH1KD tx: toxicity to HT-1080 IDH1 knockdown cells (counter line); 360,000 tested, 2% active; AID 686971; Potency, µM (titrated, usually from 46.1 µM), actives largely listed as cytotoxic; HT-1080 IDH1 knockdown viability, ATP luminescence, 48 h
#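 Using the IDH1-knockdown HT-1080 line run in the same batch and compound series as the NT line, viability after 48 h at 37 °C was determined by CellTiter-Glo luminescence and expressed as % activity.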
# IL-1B inflam inh: blocks inflammasome-driven IL-1 beta release; activity change, % at 57.5 µM; 360,000 tested, 4.7% active; THP-1 LPS/ATP IL-1B secretion, AlphaLISA, 16 h; stronger effect = lower value; in the data active = activity change below about -50%; inconclusive = mostly about -30% to -49%
#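 THP-1 cells pretreated 1 hr with compounds (up to 57.5 uM final), then stimulated with LPS (250 ng/mL final) plus ATP (1.25 mM final); secreted IL-1B measured by AlphaLISA after 16 hr, decreased signal indicating inhibition.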
# HT1080-NT tox: kills 2HG-producing HT-1080-NT fibrosarcoma cells; 360,000 tested, 1.6% active; HT-1080-NT fibrosarcoma viability, CellTiter-Glo ATP luminescence, 48 h; Potency, µM (top dose mostly 46.1 µM), actives largely listed as cytotoxic;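 note: NT is the 2HG producing partner of a matched IDH1 knockdown line; nearly all actives have a fitted effect of over 55% in size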
#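 A 48-hour cytotoxicity screen used HT-1080-NT cells plated 2 hours before compound delivery. ATP-based CellTiter-Glo luminescence measured viability, normalized to DMSO and no-cell controls.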
# Hits are given with their value; i = inactive; ? = inconclusive; nt = no result shown; ! = not confirmed by another sample; [ ] = another dose, or the depositor's remark. Unless noted, calls come from the whole dose curve; as a rule, active = well fitted curve in the direction sought with a large enough effect; inconclusive = small, poorly fitted or top-dose-only effect, or another doubt; inactive = no such curve, though single readings can be large; an effect the other way counts as inactive or inconclusive.
SMILES,DT40 TDP1 no CPT,TDP1 cell CPT,HT1080 IDH1KD tx,IL-1B inflam inh,HT1080-NT tox
Cc1nc2cnc(N(C)C)nc2n(Cc2cccs2)c1=O,i,i,nt,nt,nt
O=C(NC1CC(=O)N(c2cccc(F)c2)C1)c1cccs1 (configuration not stated),i,i,nt,nt,nt
CCc1ccc(NC(=O)CSc2nnnn2-c2cccnc2)cc1,i,i,i,i,i
COc1cc(C(=O)NC2=C(C#N)CCC2)cc(OC)c1OC,i,i,i,i,i
Cc1ccccc1NC(=O)NC1(C(=O)NCCCN2CCOCC2)CCCCC1,i,i,i,i,i
CCN(CC)S(=O)(=O)c1ccc(N2CCN(c3ccccc3O)CC2)nc1,20.6µM,?,i,i,?
Cc1noc(C)c1NC(=O)NC(c1ccccc1)c1ccccc1,i,i,i,i,i
CCOC(=O)c1cccc(NC(=O)CCS(=O)(=O)c2ccc3c(c2)CCN3C(=O)CC)c1,i,?,nt,nt,nt
CN(CC(=O)Nc1ccccc1C(F)(F)F)C(=O)Cn1c(=O)oc2ccccc21,i,i,i,i,i
Cc1ccc(-c2nnc3c4ccccc4c(C)nn23)cc1S(=O)(=O)N1CCN(CCO)CC1,18µM,?,i,?,i
CN1C(C(=O)c2ccccc2)=C(OC(=O)c2ccc(Br)cc2)c2ccccc2S1(=O)=O,21µM,?,nt,nt,nt
O=C1c2cc(Cl)ccc2OC2(CCNCC2)C12CC(c1ccccc1)=NO2 (configuration not stated),16.4µM,20.6µM,i,?,i
CC(=O)c1cccc(Nc2nc(-c3cccc(C)c3)nc3ccccc23)c1,5.8µM,21µM,nt,nt,nt
CCn1c2ccccc2c2cc(NC(=O)COc3ccc(OC)cc3)ccc21,?,?,i,i,?
Cc1ccc(C)c(/C=C/C(=O)c2ccccc(=O)c2O)c1,6.5µM,10µM,15µM,-64,?
Cc1ccccc1S(=O)Cc1ccc(C(=O)NC2CCCCCC2)o1 (configuration not stated),?,18µM,nt,nt,nt
CC(=O)NC(CC(=O)NNC(=O)COc1c(C)cccc1C)c1ccccc1 (configuration not stated),i,i,i,i,i
Cc1cc(-c2ccnc(-n3ncc(C(=O)N(C)CC(O)c4ccccc4)c3C)n2)c(C)s1 (configuration not stated),i,i[9.04 µM],nt,nt,nt
CCCC1CC(C(=O)N[C@H](C(C)O)C2OC(SC)[C@@H](O)C(O)C2O)N(C)C1 (some centres not stated),i,i,nt,nt,nt
O=C1C=C(N2CCOCC2)c2ccccc2C1=O,2.31µM,2.59µM,4.61µM,-102.7,6.51µM
COc1ccccc1-c1cc(C(F)(F)F)nc(S(=O)(=O)CCCC(=O)N2CCOCC2)n1,2.3µM,2.6µM,16µM,-118,16µM
Cc1cccc(Nc2cc(C)nc3ccccc23)c1,?,i,i,-91.5,i
CCOc1cc(CNC(=O)C2CCN(c3nc4ccccc4[nH]3)CC2)cc(OCC)c1OCC,16µM,21µM,nt,nt,nt
CN1CCN(c2ccccc2NC(=O)c2cccc(OCc3ccccc3)c2)CC1,21µM,?,18µM,-65,?
O=C(O)c1ccccc1NS(=O)(=O)c1ccc(NN=Cc2cccc(Cl)c2)c([N+](=O)[O-])c1,i,i,i,i,i
SMILES,DT40 TDP1 no CPT,TDP1 cell CPT,HT1080 IDH1KD tx,IL-1B inflam inh,HT1080-NT tox
CCOC(=O)c1cnc2ccc(OC)cc2c1NCCc1ccccc1,10µM,?,nt,nt,nt
CCCCN(C)c1ncnc2c1cnn2-c1cccc(Cl)c1,16µM,23µM,nt,nt,nt
CCS(=O)(=O)N1Cc2ccccc2CC1C(=O)N(C)CC(=O)Nc1ccc(OC)cc1 (configuration not stated),i,i,i,i,i
COC(=O)/C=C1\OCc2cc(C)ccc21,i,i,i,i,?
COc1ccc(CNC(=O)c2cc(C)nc3ccccc23)cc1OC,i,i,i,i,i
COc1ccc(Nc2nnc(-c3ccc(C(N)=O)cc3)c3ccccc23)cc1,?,?,i,?,i
Cc1nnc(SCc2ccccc2Cl)c2cc3occc3n12,16.4µM,?,nt,nt,nt
COCC1CCN(C(=O)c2cc(COc3ccc(C)c(C)c3)on2)C1 (configuration not stated),i,i,i,i,i
Cc1ccnc(-n2c(C)cc(/C=N/NC(=O)COc3cccc4cccnc34)c2C)c1,i,i,i,-54,i
Cc1ccc(NC(=O)C2CCCN(S(=O)(=O)c3ccc(C)cc3)C2)cc1 (configuration not stated),16.4µM,16.4µM,nt,nt,nt
CCNc1nc(NC(C)(C)C)nc(N2CCCCC2)n1,21µM,21µM,i,-81,i
Fc1ccc(/C=N/Nc2nc3ccccc3[nH]2)cc1F,?,?,i,?,i
COc1ccc(CCNc2oc(COc3ccc(Br)cc3)nc2C#N)cc1OC,21µM,18µM,i,i,i
CCCc1cc(CNC(=O)C2CCC(=O)N(Cc3ccccc3F)C2)on1 (configuration not stated),i,i,i,i,i
O=C(NCc1ccccn1)c1ccc2c(=O)n(CCc3ccccc3)c(=O)[nH]c2c1,?,21µM,i,i,i
CCCCNC(=O)COC(=O)c1ccc(F)cc1Cl,i,i,i,i,i
O=C(NCCN1CCC(n2c(=O)[nH]c3ccccc32)CC1)c1cc(F)cc(F)c1,i,i,i,-53.0,i
C=CC#CC[N+]1(CC#Cc2ccccc2)CCOCC1,i,i,i,i,i
CCCn1nnnc1NC(=O)c1ccc2ccccc2c1,18µM,?,i,i,i
COc1cc(O)c(C(CCN2CCN(c3ccccc3)CC2)c2cc(OC)c(OC)c(OC)c2)c(OC)c1 (configuration not stated),23µM,21µM,i,i,i
CCn1c2ccccc2c2cc(NC(=O)c3cc(OC)cc(OC)c3)ccc21,0.73µM,1µM,1.5µM,i,1.3µM
CS(=O)(=O)c1ccccc1C(=O)N(CCc1ccccc1)Cc1ccccc1,i,i,i,i,i
Cc1ccccc1OCC(=O)N/N=C/c1cccc(Oc2ccc([N+](=O)[O-])cc2[N+](=O)[O-])c1,21µM,15µM,i,-96,i

# High-throughput results deposited in PubChem by National Center for Advancing Translational Sciences (NCATS).
